Measured values: PubChem BioAssay AID686979 (National Center for Advancing Translational Sciences (NCATS), 2013)
Out of some 420,000 compounds screened, about 50,000 (12%) were called active. Where a call stands in place of a potency, no number is given. Not shown: some 26% with an inconclusive outcome. Calls follow the shape of the dose curve; as a rule, active = well fitted inhibition curve with a large enough effect; inconclusive = small, poorly fitted or top-dose-only effect; inactive = flat fitted curve, though single readings scatter. For the sample, actives were picked, then their nearest neighbours and some compounds at random.

Assay: qHTS for Inhibitors of human tyrosyl-DNA phosphodiesterase 1 (TDP1): qHTS in cells in presence of CPT; also: nearly all actives have a fitted effect of over 55% in size
Details: chicken DT40 Tdp1-/-;hTDP1 cells + 20 nM CPT, ATP luminescence, 48 h; series mostly up to 46.2 µM
How it was run: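 Chicken DT40 Tdp1-/- cells complemented with human TDP1, 400 cells/well, exposed to compounds plus 20 nM camptothecin for at least 48 h at 37 C; viability read as ATP content by CellTiter-Glo luminescence.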
Potency is read from the fitted curve at half-maximal effect.

Row | Compound | Potency
1 | COc1ccc(S(=O)(=O)N2CCc3ccccc32)cc1C(=O)Nc1cc(S(C)(=O)=O)ccc1Cl | 9.2 µM (active)
2 | Cc1cc(=O)n2[nH]c(-c3cccc(Cl)c3)cc2n1 | 18.4 µM (active)
3 | Cc1cccc(C)c1Nc1c(-c2ccccc2O)nc2ncccn12 | 20.6 µM (active)
4 | OCC(O)C1OCOC(C(O)CO)C1O (stereo not drawn) | inactive
5 | COc1cc(-c2cc3n(C)c(C)c(CCC(=O)Nc4ccc(F)cc4)c(=O)n3n2)cc(OC)c1OC | inactive
6 | O=C(NCCCN1CCOCC1)c1cc(-c2ccccc2F)no1 | inactive
7 | CCOc1ccccc1NC(=O)C1CCCN(S(=O)(=O)c2cn(C)cn2)C1 (stereo not drawn) | inactive
8 | Cn1cnc(S(=O)(=O)N2C[C@@H](O)COC[C@@H]3O[C@H](CC(=O)NC4CCC4)CC[C@H]32)c1 | inactive
9 | Cc1cccc(NC(=O)c2ccc([N+](=O)[O-])o2)c1 | 16.4 µM (active)
10 | O=C(COc1coc(CN2CCN(c3ccccc3F)CC2)cc1=O)N1CCc2ccccc21 | inactive
11 | CCN1C(=O)[C@@H]2[C@@H](c3ccc(-c4cccc(Cl)c4)cc3)N3CCC[C@@]3(C(=O)OC)[C@@H]2C1=O | 14.6 µM (active)
12 | Cc1ccccc1NC(=O)Cn1c(=O)n(CC2CCCO2)c(=O)c2ccccc21 (stereo not drawn) | inactive
13 | COc1cccc(NC(=O)C/C(C)=N/NC(=O)C2CCCCC2)c1 | inactive
14 | COc1ccc(C(=O)NC(Cc2ccc(OC(=O)c3ccc(OC)cc3)cc2)C(=O)O)cc1 (stereo not drawn) | inactive
15 | COc1cc(OC)nc(N/N=C(\c2ccccc2)c2ccncc2)n1 | inactive
16 | CC1(C(=O)Nc2cccc3c2CCCC3)CCN1C(=O)CCc1ccc(Cl)cc1Cl (stereo not drawn) | 20.6 µM (active)
17 | COc1ccc(NC(=O)CCNC(=O)Cn2cnc3sc4c(c3c2=O)CCCC4)cc1OC | inactive
18 | CCOC(=O)c1cc(C#N)c(N2CCCCC2)nc1-c1ccccc1 | inactive
19 | COC(=O)c1ccc(CNC(=O)C2CCC(=O)N(Cc3cccc(F)c3)C2)cc1 (stereo not drawn) | inactive
20 | COc1ccccc1C(=O)N(C1=NC(C)CS1)c1ccc(Cl)cc1 (stereo not drawn) | inactive
21 | COc1ccccc1NC(=O)CCC(=O)OC(C)C(=O)c1ccccc1 (stereo not drawn) | inactive
22 | Cc1cccc(NC(=O)C2CCCN(C(=O)Nc3ccc(F)cc3)C2)c1C (stereo not drawn) | inactive
23 | C[C@@H](NC(=O)OC(C)(C)C)c1nnc(S(=O)(=O)Cc2ccccc2)o1 | 0.651 µM (active)

Row | Compound | Potency
24 | CC(NCc1cccs1)C(=O)Nc1cc(Cl)cc(Cl)c1 (stereo not drawn) | inactive
25 | Cc1cc(C(=O)CC#N)c(C)n1-c1c(C)n(C)n(-c2ccccc2)c1=O | inactive
26 | CCOc1cnc(-c2c(-c3ccccc3Cl)noc2C)o1 | inactive
27 | CCN(CC(=O)Nc1c(F)cccc1F)C(=O)c1ccc(-c2ccc(C(C)=O)cc2)o1 | inactive
28 | CC/C(C)=N/Nc1nc2sc3c(c2c(=O)[nH]1)CC(C)(C)OC3 | inactive
29 | CC(=O)Nc1ccc2c3c(ccc([N+](=O)[O-])c13)CC2 | inactive
30 | Cc1ccc(NC(=S)N(Cc2ccco2)C(C)c2cccs2)cc1 (stereo not drawn) | inactive
31 | COC(=O)C1[C@H]2SC(C)(C)C(C(=O)OC)N2C(=O)N1Cc1nc2ccccc2s1 (stereo partly drawn) | inactive
32 | COc1ccc(S(=O)(=O)NCCCc2ccccc2)cc1 | inactive
33 | COc1ccccc1OCCNC(=O)C(CCSC)NC(=O)COc1ccccc1 (stereo not drawn) | inactive
34 | COc1ccc(/C=C2\SC(=S)N(CCC(=O)Nc3cccc(C(=O)O)c3)C2=O)cc1OC | inactive
35 | O=C(c1cccc(C(=O)N2CCN(c3ccc(F)cc3)CC2)c1)N1CCN(c2ccc(F)cc2)CC1 | 14.6 µM (active)
36 | Cc1ccc(S(=O)(=O)N2[C@@H](c3ccc(Br)cc3)C(C(=O)O)=C[C@H]2CC2CCCC2)cc1 | inactive
37 | O=C(COC(=O)c1ncc(Cl)c(Cl)c1Cl)NNC(=O)c1ccccc1 | inactive
38 | CN(C)C(=O)c1cccc(-c2cnc3c(NC=O)cc(-c4ccc(F)cc4)cn23)c1 | 6.51 µM (active)
39 | O=C(COC(=O)Cn1[nH]c(=O)c2ccccc2c1=O)Nc1c(Cl)cccc1C(F)(F)F | inactive
40 | COc1ccc(CC(=O)NC2CCSc3ccccc32)cc1OC (stereo not drawn) | inactive
41 | O=C1N(c2ccccc2)C(=Nc2ccccc2)SC12CC2 | inactive
42 | CCOc1ccc(OCCSc2nc3ccccc3n2CC(=O)O)cc1 | inactive
43 | Cc1ccccc1C#CC1=CC(=O)CC(C)(C)C1 | 20.6 µM (active)
44 | Cc1cc2nn(-c3ccc(Cl)cc3)nc2cc1NC(=O)C(C)C | inactive
45 | CC(=O)Nc1cccc(-c2cnc3ccccc3n2)c1 | inactive
46 | CC1COc2ccccc2N1C(=O)c1ccc(F)cc1 (stereo not drawn) | inactive

Row | Compound | Potency
47 | CCOC(=O)N1CCN(C(=O)c2ccc(S(=O)(=O)c3ccc(C)cc3)c(NC(C)=O)c2)CC1 | inactive
48 | O=S(=O)(Nc1n[nH]c(C(F)(F)F)n1)c1ccccc1 | inactive
49 | COc1ccccc1N1CCN(c2ncnc3sc(C)c(-c4ccccc4)c23)CC1 | 23.1 µM (active)
50 | CN(C(=O)c1ccc(NC(=O)Cc2cccc(NC(=O)C3CCN(C(=O)c4ccccc4)CC3)c2)cc1)C1CC1 | inactive
51 | Cc1sc(NC(=O)C2=COCCO2)c(C#N)c1C | inactive
52 | O=C(NNC(=O)c1ccc2ccccc2c1)c1ccc(Cl)cc1 | inactive
53 | Cc1ccc(-c2csc(-c3cc(C)on3)n2)cc1 | inactive
54 | COc1cc(C(=O)NNC(=O)CN2C(=O)NC3(CCCC3)C2=O)cc(OC)c1OC | inactive
55 | CCc1ccc(NS(=O)(=O)c2ccc3[nH]cc(C(=O)NCCc4cccc(C)c4)c(=O)c3c2)cc1 | inactive
56 | Cn1nnnc1SCC(=O)NNC(=O)c1ccc(Br)cc1 | inactive
57 | O=c1cc(CSc2ncn[nH]2)[nH]c2ccc(F)cc12 | inactive
58 | CCn1cc(/C=C(\NC(=O)c2ccc(C)cc2)C(=O)NCCN2CCOCC2)c2ccccc21 | inactive
59 | CCCc1cc(=O)oc2c(C)c(OCC(=O)N3CCC(C(=O)O)CC3)ccc12 | inactive
60 | Cc1ccc(C)c(N2CCN(C(=O)CCCCn3c(=O)[nH]c4ccccc4c3=O)CC2)c1 | 16.4 µM (active)
61 | N#Cc1ccc(OCC(=O)NC(=O)NC2CCS(=O)(=O)C2)cc1 (stereo not drawn) | inactive
62 | COc1ccc(CCNCc2c(-c3ccccc3)n(C)c3ccccc23)cc1 | 16.4 µM (active)
63 | C/C(CC(=O)Nc1cccc(F)c1)=N\NC(=O)C(=O)NC1CCCCC1 | inactive
64 | Cc1nn2cc(-c3ccc(Cl)cc3)cnc2c1Br | inactive
65 | CC(C)C1CC2=C(C(=O)OC(C)(C)O2)C(c2ccc(F)cc2)O1 (stereo not drawn) | inactive
66 | Cc1ccc(-c2nc3ccc(Cl)cn3c2Cc2ccccc2)cc1 | 20.6 µM (active)
67 | O=C(O)c1ccc(OCC2CCCO2)cc1 (stereo not drawn) | inactive
68 | COc1ccc(CNCCCNCc2ccc(OC)c(OC)c2)cc1OC | inactive
